Measurements taken from PubChem BioAssay AID504332 (National Center for Advancing Translational Sciences (NCATS), 2011).
The whole screen tested about 350,000 compounds, of which about 31,000 (8.9%) were called active. About 15% were inconclusive and are not listed. Calls follow the shape of the dose curve; as a rule, active = well fitted inhibition curve with a large enough effect; inconclusive = small, poorly fitted or top-dose-only effect; inactive = no such curve, though single readings can be large or run the other way. Shown is part of a subset that was picked to be rich in actives.

target: Histone-lysine N-methyltransferase EHMT2 (Homo sapiens) (UniProt Q96KQ7); experiment: qHTS Assay for Inhibitors of Histone Lysine Methyltransferase G9a; details: G9a H3K9 monomethylation, AlphaScreen, 2 h; series mostly up to 59 µM; activity, negative = inhibition: at the top concentration; also: nearly all actives have a fitted effect of over 75% in size
How it was run: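 Methyltransferase reactions run at room temperature for 2 h (20 nM enzyme, 500 nM biotin-H3K9 peptide, 20 uM SAM) after a 15 min compound preincubation; product detected by AlphaScreen beads and anti-H3K9me1 antibody.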
% is scaled to controls: 0 for no effect and ±100 for the full control effect; potency is read from the fitted curve at half-maximal effect.

Chain of Histone-lysine N-methyltransferase EHMT2 (Homo sapiens) (Q96KQ7 913-1193 limits assumed): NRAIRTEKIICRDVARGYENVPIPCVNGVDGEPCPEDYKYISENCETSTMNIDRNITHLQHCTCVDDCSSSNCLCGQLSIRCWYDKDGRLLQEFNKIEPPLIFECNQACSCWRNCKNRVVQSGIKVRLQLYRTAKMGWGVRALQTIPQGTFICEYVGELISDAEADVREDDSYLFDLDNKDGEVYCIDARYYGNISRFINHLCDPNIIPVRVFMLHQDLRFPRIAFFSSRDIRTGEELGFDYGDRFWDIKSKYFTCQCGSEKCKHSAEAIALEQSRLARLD

SMILES	activity, negative = inhibition	Potency
CC(Sc1cccc[n+]1[O-])C(=O)Nc1cccc(S(=O)(=O)N2CCOCC2)c1 (stereo not given)	–	8.91 µM (active)
COc1ccc2cc(-c3nc(Cl)c4c5c(sc4n3)CC(C)CC5)c(=O)oc2c1 (stereo not given)	8.14% (inactive)	–
CCOc1cccc(CNC(=O)c2ccc(N3CCCC3)c(NC(=O)Nc3ccccc3CC)c2)c1	-4.88% (inactive)	–
CCc1sc(C(=O)N2CCN(CC(=O)Nc3cccc(F)c3)CC2)cc1C	13.2% (inactive)	–
CCOC(=O)c1c(SCC(=O)Nc2cccc(C)c2C)nc(=O)[nH]c1C	4.2% (inactive)	–
Cc1ccc(NC(=O)CSc2cccc3cccnc23)c(C)c1	-27.5% [at 102 µM] (inactive)	–
COc1cc2c(cc1OC)C(c1ccncc1)CC(=O)N2 (stereo not given)	-34% [at 2.33 µM] (inactive)	–
Cc1ccc(O)c(NC(=O)c2cc(-c3ccc(F)cc3)no2)c1	–	8.91 µM (active)
Cc1cc(C(=O)COc2ccccc2Cl)c(C)n1C1CC1	15.7% [at 0.501 µM] (inactive)	–
O=S(=O)(NCc1ccccc1Br)c1ccccc1Br	7.86% [at 2.33 µM] (inactive)	–
O=C1CN(C(=O)COC(=O)C2CC(=O)N(Cc3ccco3)C2)c2ccccc2N1 (stereo not given)	–	50.1 µM (active)
CCCCCC(=O)Nc1ccc(S(=O)(=O)Nc2ccc(Cl)nn2)cc1	2.65% (inactive)	–
CSc1ccc(CCNC(=O)c2cnn(-c3ccccc3)c2-n2cccc2)cc1	3.56% (inactive)	–
COc1cccc2sc(Nc3nc(C)c(C(C)=O)s3)nc12	34.5% (inactive)	–
O=C(NCc1cccnc1)c1cc(S(=O)(=O)N2CCOCC2)c(Cl)cc1Cl	-2.17% [at 2.33 µM] (inactive)	–
CCN(CCCNC(=O)CSc1cc(=O)n(C)c2cc(Cl)ccc12)Cc1ccccc1	-26.4% [at 102 µM] (inactive)	–
CC(C)C(c1nnnn1CCc1ccccc1)N1CCN(C(=O)c2ccco2)CC1 (stereo not given)	0.196% [at 102 µM] (inactive)	–
Cc1c(C(=O)N(C)C)sc2c1c(=O)n(-c1ccc(F)cc1)c(=O)n2CC(=O)N(C)c1ccccc1	1.6% (inactive)	–
CCN(CC)S(=O)(=O)c1ccc(N2CCN(C)CC2)c(NC(=O)Nc2ccccc2F)c1	–	39.8 µM (active)
COc1cc(NC(=O)CSc2nc3nc(C)c(Cc4ccc(C)cc4)c(C)n3n2)cc(OC)c1OC	7.15% (inactive)	–
Nc1ncc(CN2CCCC(C(=O)Nc3ccc(-c4ccco4)cc3)C2)cn1 (stereo not given)	–	50.1 µM (active)
CCOC(=O)c1ccc(NC(=S)N2CCN(c3ccccn3)CC2)cc1	0.189% [at 102 µM] (inactive)	–
Cc1ccc(C(=O)N/C(=C\c2ccc(F)cc2)C(=O)NCCN2CCOCC2)cc1	-3.65% [at 102 µM] (inactive)	–
CC(=O)c1sc(NC(=O)C2=NN(c3ccccc3)C(=O)CC2)nc1C	–	25.1 µM (active)
Cc1cccc(C(=O)Nc2ccc(-c3nc4ccccc4s3)c(C)c2)c1	10.3% (inactive)	–

SMILES	activity, negative = inhibition	Potency
O=C(Nc1ccccc1N1CCN(C(=O)c2ccccc2)CC1)c1ccco1	-3.56% [at 102 µM] (inactive)	–
COc1cccc(C(=O)NCc2ccc3c(c2)CCN3C(=O)c2ccncc2)c1	6% (inactive)	–
Cc1ccsc1C(=O)NC1CCCCC1C (stereo not given)	16.6% [at 12.7 µM] (inactive)	–
O=C(CN(C(=O)CNC(=O)c1cccs1)c1cccc(F)c1)NC1CCCCC1	5.5% (inactive)	–
COc1cc(OC)nc(NC(=O)CCl)n1	-4.48% (inactive)	–
CCCC12CN3CC(CCC)(CN(C1)C3c1c[nH]c3ccc(OC)cc13)C2=O (stereo not given)	-41.5% (inactive)	–
COc1ccc(OC)c(NC(=O)CSc2nc3cccnc3n2C)c1	-2.8% [at 12.7 µM] (inactive)	–
CCCc1nc2c([nH]1)C(c1cccnc1)C(C#N)=C(N)O2 (stereo not given)	4.38% (inactive)	–
Cc1ccc(S(=O)(=O)c2nnn3c2nc(N2CCN(c4ccccc4F)CC2)c2cc(Cl)ccc23)cc1C	7.4% (inactive)	–
CCCCN(C)CCCNC(=O)c1cc(-c2cccs2)nc2ccccc12	-36.5% [at 102 µM] (inactive)	–
CCOC(=O)N1CCN(C(=O)c2n[nH]c(=O)c3ccccc23)CC1	8.06% [at 12.7 µM] (inactive)	–
COc1ccc(OCC(=O)Nc2nnc(-c3ccco3)s2)cc1	–	50.1 µM (active)
CC(=O)Nc1ccc(S(=O)(=O)N2CCC(C(=O)N[C@@H](Cc3ccccc3)C(=O)O)CC2)cc1	13.7% [at 102 µM] (inactive)	–
Cc1nn(Cc2ccc(F)cc2)c(C)c1NC(=O)c1cc(CC(C)C)on1	-7.61% (inactive)	–
CC(C)N(C(=O)c1ccc(-c2ccccc2F)cc1)C(C)C	46.1% [at 102 µM] (inactive)	–
CCOc1ccc(NC(=O)CCC(=O)N2CC(C)Oc3ccc(C)cc32)cc1 (stereo not given)	2.04% (inactive)	–
O=C(/C=C(O)/C=C/c1ccc(O)cc1)/C=C/c1ccc(O)cc1	1.18% [at 0.501 µM] (inactive)	–
CCN(CC)S(=O)(=O)c1cccc(-c2n[nH]c(=S)n2/N=C/c2ccc(C(=O)OC)cc2)c1	–	1.41 µM (active)
CCC(C(=O)N1CCN(S(=O)(=O)c2sc(C(=O)O)c(C)c2C(=O)O)CC1)c1ccccc1 (stereo not given)	-9.12% [at 2.33 µM] (inactive)	–
Cc1ccc(-n2c(SCC(=O)c3ccccc3)nc3c([nH]c4ccccc43)c2=O)cc1	8.15% (inactive)	–
C=CCc1c(C)nc2cc(-c3ccccc3)[nH]n2c1=O	35% (inactive)	–
CN1CCN(CC#CCC2(O)c3ccccc3-c3ccccc32)CC1	–	35.5 µM (active)
COc1ccc(C(C)(C)C)cc1NC(=O)CCN1C(=O)C2CCCCC2C1=O (stereo not given)	-24.5% [at 12.7 µM] (inactive)	–
O=C(OCc1cc(=O)n2nc(C3CC3)sc2n1)c1ccccc1Cl	0.251% (inactive)	–
O=C(CCNS(=O)(=O)c1ccccc1C(F)(F)F)Nc1ccncc1	-8.2% [at 12.7 µM] (inactive)	–

SMILES	activity, negative = inhibition	Potency
CCCCN(C(=O)CCNC(=O)NC12CC3CC(CC(C3)C1)C2)c1c(N)n(CCCC)c(=O)[nH]c1=O	-3.13% [at 0.501 µM] (inactive)	–
N#CC1(NC(=O)COC(=O)CSc2ccc(F)cc2)CCCCC1	0.383% [at 102 µM] (inactive)	–
O=C(NC1CCCCCC1)c1cccnc1Sc1ccc(Cl)cc1	7.32% (inactive)	–
CC(C)(C)c1cc(C(=O)NCc2cccnc2)ccn1	17.8% [at 0.501 µM] (inactive)	–
O=C1CC(c2ccc(F)cc2F)c2cc3c(cc2N1)OCO3 (stereo not given)	-32.1% (inactive)	–
Cc1ccc(NC(=O)C2CCN(S(=O)(=O)c3cc(-c4noc(C)n4)ccc3C)CC2)c(C)c1	2.07% (inactive)	–
Cc1ccc(C(C)C)c(OCCSc2nc3ccccc3n2CC(=O)O)c1	-48% [at 102 µM] (inactive)	–
CC1CCC2(CC1)N=C(c1ccccc1)C(=O)N2CC(=O)Nc1ccc(F)c(Cl)c1 (stereo not given)	7.11% (inactive)	–
Cc1ccc(S(=O)(=O)Nc2nc3ccccc3s2)cc1[N+](=O)[O-]	-3.63% [at 102 µM] (inactive)	–
CCc1ccc(CNC(=O)c2cc3c(=O)n(CC)c4ccccc4c3s2)cc1	-20.7% (inactive)	–
COc1ccc(/C(O)=C2/C(=O)C(=O)N(CCCN(C)C)C2c2ccccc2)cc1OC (stereo not given)	20.6% (inactive)	–
CCN(c1ccc(NC(=O)COC(=O)CCc2nc3ccccc3n2-c2ccccc2)cc1)C(C)C	–	15.8 µM (active)
COc1cc(C2CC(=O)N3CN(Cc4ccccc4)CSC3=C2C#N)ccc1OCc1ccccc1 (stereo not given)	–	0.891 µM (active)
COc1ccc(CNC(=O)C2=Cc3cccc(OC)c3OC2)cc1OC	13.3% (inactive)	–
CCOc1ccc(NC(=O)c2cnn(-c3ccccc3)c2-n2cccc2)cc1	-16.2% (inactive)	–
COc1ccc(CCN2C(=O)c3oc4cc(C)cc(C)c4c(=O)c3C2c2ccccc2F)cc1OC (stereo not given)	5.08% (inactive)	–
CCCCN(C1CCS(=O)(=O)C1)S(=O)(=O)c1ccc(C(C)C)cc1 (stereo not given)	-28.2% [at 102 µM] (inactive)	–
Cc1ccc(C(=O)Nc2nnc(-c3cccs3)s2)cc1C	-1.27% [at 12.7 µM] (inactive)	–
CC(=O)c1sc(NC(=O)CCN2C(=O)C3CC=CCC3C2=O)nc1-c1ccccc1 (stereo not given)	-8.89% [at 2.33 µM] (inactive)	–
N#CCCN1CCN(S(=O)(=O)c2ccc(S(=O)(=O)N3CCCC3)cc2)CC1	1.44% (inactive)	–
CCN(CC)c1ccc(C2C(C(N)=O)=C(C)Nc3nc(SCc4ccccc4)nn32)cc1 (stereo not given)	-1.21% (inactive)	–
O=C(c1cccc(F)c1)N1CCN(c2ccc([N+](=O)[O-])c(N3CCCCC3)c2)CC1	21.2% [at 0.501 µM] (inactive)	–
O=C(/C=C/c1ccccc1)c1ccccc1O	–	44.7 µM (active)
COc1ccccc1C(=O)Nn1cnnc1	10.5% [at 102 µM] (inactive)	–
Cc1cc(C)c2oc(C(=O)Nc3c(C(=O)Nc4ccccc4)oc4ccccc34)cc(=O)c2c1	-28.2% (inactive)	–

SMILES	activity, negative = inhibition	Potency
Cc1ccnc(NC(=O)CCNS(=O)(=O)c2ccc(C)c(C)c2)c1	52.3% [at 102 µM] (inactive)	–
COc1ccc(C(C(O)C(=O)c2c[nH]c3ccccc23)N2CCN(c3ccccc3)CC2)cc1 (stereo not given)	–	25.1 µM (active)
O=C1C(=O)N(CCN2CCOCC2)C(c2ccccn2)/C1=C(/O)c1ccc(Cl)cc1 (stereo not given)	–	7.94 µM (active)
CC(C)C(=O)Nc1ccc2oc(=O)ccc2c1	10.8% [at 102 µM] (inactive)	–
Cc1ccc(Cl)c(OCC(=O)N(C)CC(=O)Nc2ccc(N3CCOCC3)cc2)c1	10.6% [at 0.501 µM] (inactive)	–
COc1cccc(CNCCSc2nnnn2C)c1OCc1ccccc1Cl	-3.67% (inactive)	–
Clc1ccc(N/N=C/c2cccs2)nn1	–	35.5 µM (active)
Cc1c(C(C)CCCO)oc(=O)c2c1Oc1c(C)c(C(C)C[C@@H](C)O)oc(=O)c1C2 (stereo not given in full)	9.9% [at 2.33 µM] (inactive)	–
C=CCN1C(=NC(=O)COc2ccccc2)SC2CS(=O)(=O)CC21 (stereo not given)	16.1% [at 102 µM] (inactive)	–
COC(=O)c1ccc(C2C(C(=O)Nc3ccccc3)=C(C)Nc3nc4ccccc4n32)cc1 (stereo not given)	-7.28% (inactive)	–
CC1CCCCN1Cc1c(O)ccc2c(=O)c(-c3cccc(Cl)c3)c(C(F)(F)F)oc12 (stereo not given)	-1.19% (inactive)	–
O=C(/C=C/c1ccco1)Nc1cccc(-c2nc3ccccc3[nH]2)c1	–	25.1 µM (active)
Cc1c(C2=CCN(S(=O)(=O)c3ccc(Cl)cc3)CC2)c2ccccc2n1C	–	44.7 µM (active)
Cc1ccc([N+](=O)[O-])c(OCCCNCC(C)O)c1 (stereo not given)	–	12.6 µM (active)
O=C(NCCCc1ccccc1)c1ccc2c(c1)sc1nc(-c3ccc(F)cc3)cn12	-17.8% (inactive)	–
CC(=O)N1c2ccc(S(=O)(=O)N3CCCCCC3)cc2CC1C(=O)NCc1ccccc1C (stereo not given)	11.6% (inactive)	–
COc1cc(/C=N/NC(=O)c2cccnc2)ccc1OC(=O)c1cccc(Br)c1	40.7% [at 102 µM] (inactive)	–
COc1cc(C(=O)N2CCC(c3ccncc3)CC2)cc(OC)c1OC	10.3% (inactive)	–
CCOc1ccc(Nc2nc3c(S(=O)(=O)c4cccc(Cl)c4)nnn3c3ccsc23)cc1	7.88% (inactive)	–
Cc1ccc(C)c(-n2ccnc2SCC(N)=O)c1	23.6% [at 12.7 µM] (inactive)	–
COc1ccc(-n2nnnc2CNC(=O)c2ccc3ccccc3c2)cc1	-3.4% [at 102 µM] (inactive)	–
Cc1ccc(S(=O)(=O)N2[C@@H](c3cccc(Cl)c3)C(C(=O)O)=CC[C@H]2c2ccc(Cl)c(Cl)c2)cc1	13.5% [at 2.33 µM] (inactive)	–
O=C(COc1ccccc1Cl)N1N=C(c2cccs2)CC1c1ccco1 (stereo not given)	-17.2% [at 12.7 µM] (inactive)	–
CSc1ccccc1C(=O)OCC(=O)N1CCN(C(C)=O)CC1	-3.84% [at 12.7 µM] (inactive)	–
Cc1ccc(NC(=O)CCN2C(=O)c3ccccc3C2=O)cc1C	4.98% [at 102 µM] (inactive)	–
